Data on 18 compounds can be found in PubChem BioAssay (NCATS).

The target in assay [1] is Peroxisome proliferator-activated receptor gamma (Homo sapiens) (UniProt P37231). As to the kind of experiment: qHTS assay for small molecule agonists of peroxisome proliferator-activated receptor gamma signaling (AID 588536; active means well fitted curve in the direction sought with a large enough effect in the signal ratio, with a control signal flat, not every such curve was filed as active; the % refers to the signal ratio;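 further: 0% = DMSO basal wells and 100% = rosiglitazone at 2 µM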). The method in brief: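 Cells were plated and held 6–6.5 h at 37 C, then compounds were added as a titration series. After a further 16 h, CCF4 dye was loaded for 2 h at room temperature and emission at 460/530 nm recorded.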
A general note: Quantitative high-throughput screening tests each substance at several concentrations.

For assay [2] the target is unchanged. As to the kind of experiment: qHTS assay for small molecule antagonists of peroxisome proliferator-activated receptor gamma signaling (AID 588537; active means well fitted inhibition curve with a large enough effect in the signal ratio, with a control signal flat, not every such curve was filed as active; the % refers to the signal ratio; further: potency means the concentration at half of the fitted maximal effect). A digest of the protocol:
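Fluorescence at 460 and 530 nm (405 nm excitation) reported beta-lactamase cleavage of CCF4 after 2 h room-temperature loading. HEK293 reporter cells in 1% charcoal/dextran-treated FBS had received compound and rosiglitazone for 16 h.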

The target of assay [3] is Vitamin D3 receptor (Homo sapiens) (UniProt P11473). Nature of the assay: qHTS assay for small molecule agonists of vitamin D receptor signaling (AID 588543).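 Further: 0% = DMSO basal and 100% = reference agonist control.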 A digest of the protocol: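 Reporter cells (HEK293T, VDR-UAS-bla) were seeded in medium with 2% charcoal-stripped serum and incubated 5 h, then compounds in concentration series were added for 16 h at 37 °C. Stimulation was scaled between DMSO basal and 50 nM 1α,25-dihydroxyvitamin D3.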

Assay [4] in a line: qHTS assay for small molecule agonists of retinoid X receptor alpha signaling (AID 588544). Further: potency means the concentration at half of the fitted maximal effect. As to conditions: HEK293T RXRa-UAS-bla, beta-lactamase reporter, 18 h; 530 nm emission.
Assay [5] concerns the target Retinoic acid receptor RXR-alpha (Homo sapiens) (UniProt P19793). The description is as above.
In assay [6] the target is Thyroid hormone receptor beta (Homo sapiens) (UniProt P10828). Nature of the assay: qHTS assay for small molecule agonists of thyroid hormone receptor beta signaling (AID 588545).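 Further: 0% = DMSO only and 100% = 10 nM T3.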 A digest of the protocol:
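Compounds were tested as agonists in TR-UAS-bla-GripTite HEK 293 cells. After 18 hrs at 37 C, CCF4 substrate was added and fluorescence read after 2 hrs at room temperature.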

Assay [7] in a line: qHTS assay for small molecule antagonists of retinoid X receptor alpha signaling (AID 588546; active means well fitted inhibition curve with a large enough effect in the signal ratio, with a control signal flat, not every such curve was filed as active; the % refers to the signal ratio;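 further: cells stimulated with 9-cis-retinoic acid as agonist; on the % scale 0 is the no-effect control and ±100 the full control effect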). As to conditions: HEK293T RXRa-UAS-bla, beta-lactamase ratio, antagonist mode; measured here: W530 green channel, cytotoxicity proxy. A digest of the protocol:
(§1)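 Beta-lactamase reporter inhibition, read as CCF4 fluorescence ratio (ex 405, em 460/530 nm) after 2 h at RT. HEK293T UAS-bla cells, 2500/well, were stimulated with 9-cis-RA at 500 or 100 nM final alongside test compound for 18 h at 37 C.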

Assay [8] deals with Retinoic acid receptor RXR-alpha (Homo sapiens) (UniProt P19793). The assay is described as above. As to conditions: HEK293T RXRa-UAS-bla, beta-lactamase ratio, antagonist mode. The method in brief: as §1
For assay [9], the target named is Thyroid hormone receptor beta (Homo sapiens) (UniProt P10828). Nature of the assay: qHTS assay for small molecule antagonists of thyroid hormone receptor beta signaling (AID 588547; active means well fitted inhibition curve with a large enough effect in the signal ratio, with a control signal flat, not every such curve was filed as active; the % refers to the signal ratio;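 further: cells stimulated with 0.4 nM T3 agonist during compound exposure; series mostly up to about 77 µM; on the % scale 0 is the no-effect control and ±100 the full control effect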). As to conditions: TR-UAS-bla HEK293, beta-lactamase ratio, antagonist mode, 18 h. A digest of the protocol:
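TR-UAS-bla GripTite HEK293 cells in 2% charcoal/dextran FBS medium; compounds 0.59 nM to 92 uM with T3 at 0.4nM final, 18 h at 37 C. Beta-lactamase read by CCF4 fluorescence (460/530 nm); Hill fits gave IC50 and efficacy.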

Assay [10] addresses Voltage-gated inwardly rectifying potassium channel KCNH2 (Homo sapiens) (UniProt Q12809). Nature of the assay: qHTS Assay for Small Molecule Inhibitors of the Human hERG Channel Activity (AID 588834; active means well fitted inhibition curve with a large enough effect;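 further: lower thallium flux fluorescence means stronger hERG block; nearly all actives have a fitted effect of over 50% in size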; further: potency means the concentration at half of the fitted maximal effect). A digest of the protocol: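 Step 1: BacMam hERG transduction of U2OS, 4 hrs RT. Step 2: overnight 37 °C, plate 2000 cells/well, 4 hr. Step 3: FluxOR load, compound 10 min, stimulate, read fluorescence.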

Several values for one entry are separate records, joined by “and”; a condition that tells them apart may be missing. Identical values can stand only once. Records with an inconclusive call do not appear. The source holds several records for some structures; these can differ, active in one and inactive in another. Activity calls are given as the source filed them. Unless noted, the call rests on the fitted dose curve.

Sequence of Thyroid hormone receptor beta (Homo sapiens) (P10828 whole entry, looked up): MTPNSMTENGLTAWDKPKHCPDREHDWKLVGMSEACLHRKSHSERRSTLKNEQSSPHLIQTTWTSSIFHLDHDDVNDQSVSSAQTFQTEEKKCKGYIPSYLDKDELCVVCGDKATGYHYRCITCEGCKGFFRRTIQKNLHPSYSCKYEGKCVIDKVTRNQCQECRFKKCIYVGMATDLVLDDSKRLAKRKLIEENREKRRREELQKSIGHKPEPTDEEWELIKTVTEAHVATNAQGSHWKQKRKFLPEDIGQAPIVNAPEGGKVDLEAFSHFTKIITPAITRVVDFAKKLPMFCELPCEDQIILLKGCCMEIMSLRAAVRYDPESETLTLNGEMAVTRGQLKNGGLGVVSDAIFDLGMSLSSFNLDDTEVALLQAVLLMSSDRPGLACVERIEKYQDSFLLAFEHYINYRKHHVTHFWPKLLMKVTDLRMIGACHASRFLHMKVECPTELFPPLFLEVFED
Sequence of Voltage-gated inwardly rectifying potassium channel KCNH2 (Homo sapiens) (Q12809 whole entry, looked up): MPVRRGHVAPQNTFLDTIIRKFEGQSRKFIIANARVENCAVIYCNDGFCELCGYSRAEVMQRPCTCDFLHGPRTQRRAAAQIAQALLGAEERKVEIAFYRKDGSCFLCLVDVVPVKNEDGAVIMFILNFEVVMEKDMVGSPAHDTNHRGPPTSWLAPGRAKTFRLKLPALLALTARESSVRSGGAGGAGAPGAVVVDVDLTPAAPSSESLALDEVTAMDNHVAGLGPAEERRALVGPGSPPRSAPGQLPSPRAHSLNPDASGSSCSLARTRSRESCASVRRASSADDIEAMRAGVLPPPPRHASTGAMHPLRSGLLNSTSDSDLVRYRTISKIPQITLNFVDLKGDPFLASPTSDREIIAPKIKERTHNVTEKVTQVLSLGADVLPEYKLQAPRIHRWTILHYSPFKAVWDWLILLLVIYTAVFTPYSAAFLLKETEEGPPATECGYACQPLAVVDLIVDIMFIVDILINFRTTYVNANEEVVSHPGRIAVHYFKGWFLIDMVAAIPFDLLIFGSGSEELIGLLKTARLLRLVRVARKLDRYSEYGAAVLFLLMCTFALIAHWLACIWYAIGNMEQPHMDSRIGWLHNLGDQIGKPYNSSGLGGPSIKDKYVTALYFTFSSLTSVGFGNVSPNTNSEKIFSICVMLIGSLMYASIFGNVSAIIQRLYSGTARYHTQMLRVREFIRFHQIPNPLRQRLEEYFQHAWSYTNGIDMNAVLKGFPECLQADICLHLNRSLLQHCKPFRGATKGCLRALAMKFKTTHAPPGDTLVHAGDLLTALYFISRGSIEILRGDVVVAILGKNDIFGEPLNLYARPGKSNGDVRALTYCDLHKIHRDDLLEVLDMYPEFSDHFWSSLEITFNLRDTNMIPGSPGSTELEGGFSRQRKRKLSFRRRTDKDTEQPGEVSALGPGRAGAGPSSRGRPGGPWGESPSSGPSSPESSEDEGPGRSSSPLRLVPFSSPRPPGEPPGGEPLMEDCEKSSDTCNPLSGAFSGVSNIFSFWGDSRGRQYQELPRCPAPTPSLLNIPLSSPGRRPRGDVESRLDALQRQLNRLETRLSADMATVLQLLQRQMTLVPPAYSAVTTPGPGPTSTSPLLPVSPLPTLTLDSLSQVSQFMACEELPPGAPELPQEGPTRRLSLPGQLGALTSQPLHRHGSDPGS
Sequence of Peroxisome proliferator-activated receptor gamma (Homo sapiens) (P37231 whole entry, looked up): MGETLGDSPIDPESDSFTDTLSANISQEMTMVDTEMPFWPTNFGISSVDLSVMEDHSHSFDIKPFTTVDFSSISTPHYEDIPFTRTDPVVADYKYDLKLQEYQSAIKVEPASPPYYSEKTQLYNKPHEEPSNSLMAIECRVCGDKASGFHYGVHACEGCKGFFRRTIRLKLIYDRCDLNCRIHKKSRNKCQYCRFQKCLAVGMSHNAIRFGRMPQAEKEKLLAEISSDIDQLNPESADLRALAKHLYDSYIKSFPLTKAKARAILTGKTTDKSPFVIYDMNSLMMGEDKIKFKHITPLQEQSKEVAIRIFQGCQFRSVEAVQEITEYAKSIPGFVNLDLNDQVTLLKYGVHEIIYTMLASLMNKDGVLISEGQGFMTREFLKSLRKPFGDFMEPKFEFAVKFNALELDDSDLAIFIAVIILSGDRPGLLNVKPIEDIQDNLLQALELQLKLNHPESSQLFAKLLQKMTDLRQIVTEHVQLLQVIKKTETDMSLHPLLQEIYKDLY
Sequence of Retinoic acid receptor RXR-alpha (Homo sapiens) (P19793 whole entry, looked up): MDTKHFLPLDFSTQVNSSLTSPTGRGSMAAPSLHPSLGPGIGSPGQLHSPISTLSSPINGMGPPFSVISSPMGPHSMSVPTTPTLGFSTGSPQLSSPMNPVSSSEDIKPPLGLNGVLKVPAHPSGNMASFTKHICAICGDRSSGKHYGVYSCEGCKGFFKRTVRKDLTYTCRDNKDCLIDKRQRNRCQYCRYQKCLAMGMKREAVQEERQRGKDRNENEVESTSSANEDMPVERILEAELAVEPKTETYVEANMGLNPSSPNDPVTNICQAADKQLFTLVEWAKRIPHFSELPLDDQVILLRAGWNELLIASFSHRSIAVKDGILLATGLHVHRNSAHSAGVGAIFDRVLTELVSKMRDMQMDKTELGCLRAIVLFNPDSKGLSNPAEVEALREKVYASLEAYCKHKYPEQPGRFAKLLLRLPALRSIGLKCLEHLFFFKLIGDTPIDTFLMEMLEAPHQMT
Sequence of Vitamin D3 receptor (Homo sapiens) (P11473 whole entry, looked up): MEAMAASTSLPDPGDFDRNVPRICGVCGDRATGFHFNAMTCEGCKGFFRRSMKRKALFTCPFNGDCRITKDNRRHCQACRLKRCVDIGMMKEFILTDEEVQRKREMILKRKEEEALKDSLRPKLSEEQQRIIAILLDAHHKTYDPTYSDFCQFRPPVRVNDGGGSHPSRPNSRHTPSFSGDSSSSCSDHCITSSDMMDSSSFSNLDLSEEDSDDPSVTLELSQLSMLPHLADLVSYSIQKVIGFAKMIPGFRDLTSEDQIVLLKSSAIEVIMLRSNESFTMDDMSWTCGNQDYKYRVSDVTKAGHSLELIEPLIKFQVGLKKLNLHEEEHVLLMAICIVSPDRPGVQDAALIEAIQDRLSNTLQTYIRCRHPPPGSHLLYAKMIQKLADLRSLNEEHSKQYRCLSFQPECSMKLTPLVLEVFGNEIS

As for `O=[N+]([O-])c1c(Cl)c(Cl)cc(Cl)c1Cl`, the result in assay [1], in assay [3] and in [6] was inactive. In addition, in [2], the Potency is 15.8 µM (active). Moreover, the max response in [4] was -2.76%; in [7], -4.05%; in assay [8], 6.87% (inactive). Also, the Potency entry in [5] and in [10] was “inactive” in each case. In addition, in assay [9], the activity change % (negative = inhibition) is -0.964% (inactive).

Regarding `CN(C)[C@@H]1C(=O)C(C(N)=O)=C(O)[C@@]2(O)C(=O)C3=C(O)c4c(O)cccc4[C@@](C)(O)[C@H]3[C@H](O)[C@@H]12`, the call in [1] and in assay [6] was inactive. For the same compound, the Potency entry in [2], in assay [5] and in assay [10] was “inactive” each time. Further, the max response in assay [4] was 10.7% and 6.3% and 19.5%; in [7], 16.2% and 7.17% and 21.1%; in assay [8] it was -9.03% (inactive) and -41.7% (inactive) and -15.3% (inactive). The activity change % (negative = inhibition) in [9] was 2.86% (inactive) and -5.16% (inactive) and -23.7% (inactive).

Turning to `O=S(=O)(c1ccc(Cl)cc1)c1ccc(Cl)cc1`, the outcome in [1], in assay [3] and in [6] was inactive. Further, the max response in assay [4] is -4.56% and -1.98%; in assay [7] it was -9.45% and -15.5% and -9.97%; in [8], -23.5% (inactive) and -4.94% (inactive) and -14.2% (inactive). Also, in [5], the Potency result was “inactive”. The activity change % (negative = inhibition) in [9] was 9.09% (inactive) and 5.78% (inactive) and 14.1% (inactive). Also, the Potency in [10] is 44.7 µM (active).

Regarding `COCCOCCO`, the call in [1], in assay [3] and in [6] was inactive. Also, the Potency result in assay [2] and in assay [5] was “inactive” in each case. Moreover, the max response in assay [4] is 0.722%; in [7], 3.81% and -4.43%; in assay [8] it was -11.3% (inactive) and -22% (inactive). Moreover, the activity change % (negative = inhibition) in assay [9] is 1.33% (inactive) and -16.2% (inactive).

Consider `Nc1c(Cl)c(Cl)c(Cl)c(Cl)c1Cl`, for which the result in assay [1] and in assay [3] was inactive. Also, the Potency result in assay [2] and in [5] was “inactive” each time. In addition, the max response in [4] was -5.48%; in [7], -3.59%; in assay [8], -8.48% (inactive). In assay [9], the activity change % (negative = inhibition) is 17.1% (inactive).

`O=[N+]([O-])c1c2ccccc2cc2ccccc12`: in assay [2], the Potency was 31.6 µM (active). Moreover, the result in assay [3] and in assay [6] was inactive. Besides, the max response in assay [4] is 3.63%. In addition, the Potency result in assay [5] and in [10] was “inactive” in each case. The activity change % (negative = inhibition) in [9] is 0.364% (inactive).

Regarding `CCCCC(CC)COC(=O)c1ccccc1C(=O)OCC(CC)CCCC` (centres undefined), the compound was called inactive in [1], in assay [3] and in assay [6]. Moreover, the Potency result in [2], in assay [5] and in assay [10] was “inactive” each time. The max response in [4] was -20.4% and -8.96%; in assay [7], -12.5% and -12.9%; in assay [8] it was 9.66% (inactive) and 2.99% (inactive). In addition, the activity change % (negative = inhibition) in assay [9] was -25.5% (inactive) and -4.42% (inactive).

`Nc1ccc(N=Nc2ccccc2)cc1`: the outcome in [1], in [3] and in assay [6] was inactive. Moreover, the Potency result in assay [2] and in assay [5] was “inactive” each time. Also, the max response in [4] was -10.7%. The activity change % (negative = inhibition) in assay [9] was -2.63% (inactive).

Turning to `CCOP(=O)(NC(C)C)Oc1ccc(SC)c(C)c1` (centres undefined), the compound was classed as inactive in assay [1] and in assay [3]. Besides, the Potency result in assay [2] was “inactive and 44.7 µM (active)”. The max response was 8.26% in assay [4]; 1.81% and -9.53% in assay [7]; -12.2% (inactive) and -3.23% (inactive) in assay [8]. Moreover, the Potency entry in [5] and in assay [10] was “inactive” in each case.

Regarding `CN(C)NC(=O)CCC(=O)O`, the result in assay [1], in assay [3] and in assay [6] was inactive. Besides, the Potency result in [2], in assay [5] and in [10] was “inactive” throughout. Besides, the max response in assay [4] is 6.92% and -25.6%; in [7], -8.59% and -3.29%; in [8] it was -0.551% (inactive) and 8.99% (inactive). Besides, in [9], the activity change % (negative = inhibition) was -3.38% (inactive).

With `CCCCCCCCc1ccc(O)cc1`, the result in assay [1], in assay [3] and in assay [6] was inactive. Further, the Potency entry in assay [2], in [5] and in [10] was “inactive” throughout. Moreover, the max response in assay [4] was -5.76% and -13.1%; in assay [7] it was -5.97%; in assay [8], -17.2% (inactive).

As for `O=C(O)COc1ccccc1`, the call in assay [1], in assay [3] and in [6] was inactive. In addition, the max response in assay [7] is 0.163%; in [8], -9.5% (inactive). Moreover, the activity change % (negative = inhibition) in assay [9] is -9.48% (inactive). Besides, the Potency result in [10] was “inactive”.

For the compound `CCCCCCCCCC(CC)c1ccc(S(=O)(=O)O)cc1` (centres undefined), the result in assay [1] and in assay [6] was inactive. Moreover, the Potency result in [2], in [5] and in [10] was “inactive” each time. In addition, the max response in [4] is 2.78% and -0.585%; in assay [7], -9.16% and 3.96%; in assay [8], 4.12% (inactive) and -4.98% (inactive). The activity change % (negative = inhibition) in assay [9] was 6.11% (inactive) and -12% (inactive).

Consider `CS(=O)(=O)c1ccc(C(=O)C2C(=O)CCCC2=O)c([N+](=O)[O-])c1`, for which the Potency entry in [2] was “inactive”. For the same compound, the compound was classed as inactive in assay [3] and in [6]. Moreover, the max response in assay [4] is 11.3%; in assay [7], -0.159%; in [8], 0.528% (inactive). Besides, the Potency in [5] is 17.8 µM (active). For the same compound, in assay [9], the activity change % (negative = inhibition) is 9.38% (inactive).

`O=S(=O)(O)C(F)(F)C(F)(F)C(F)(F)C(F)(F)F`: the result in [1], in [3] and in assay [6] was inactive. Moreover, the Potency entry in [2] is “inactive”. In addition, the activity change % (negative = inhibition) in [9] is -13.9% (inactive).

Consider `c1cc2ccc3cccc4ccc(c1)c2c34`, for which the call in assay [1], in [3] and in assay [6] was inactive. The Potency entry in [2], in [5] and in assay [10] was “inactive” each time. For the same compound, the max response is -6.58% and -8.62% in assay [4]; -9.93% and -1.15% in assay [7]; 0.282% (inactive) and -8.73% (inactive) in assay [8]. In assay [9], the activity change % (negative = inhibition) is 8.95% (inactive).

Turning to `CCOCCOC(C)=O`, the result in assay [1] and in [3] was inactive. Besides, the Potency entry in assay [2], in [5] and in assay [10] was “inactive” in each case. Moreover, the max response in assay [4] was -8.15%; in assay [7], -4.94%; in assay [8] it was 11% (inactive). In assay [9], the activity change % (negative = inhibition) is 9.89% (inactive).

Regarding `Nc1ccc(Sc2ccc(N)cc2)cc1`, the compound was classed as inactive in [1], in assay [3] and in assay [6]. Further, the Potency entry in [2], in [5] and in assay [10] was “inactive” each time. The max response in assay [4] was 14.5% and 0.308%; in assay [7], 1.56% and -5.13%; in [8], 1.16% (inactive) and 6.78% (inactive). Further, the activity change % (negative = inhibition) in [9] is -2.35% (inactive) and -11.2% (inactive).
